Source: PubChem
Rce1 inhib = yeast Rce1p protease inhibitors, primary screen, biochemical, fluorescence, cell-free homogeneous | CAAX prenyl protease 2 (Saccharomyces cerevisiae (strain ATCC 204508 / S288c)), Q03530 | yeast membranes, quenched prenylated peptide cleavage fluorescence | calls only | 290,000 tested, 0.27% active;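 active means fall in fluorescence gain of 50% or more versus controls, with final raw signal at or below 3038400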;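 further: plate controls were neutral control wells for no effect and wells lacking membranes for full effect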
MEKK2wt PB1 HTS = modulators of MEK5 binding to wildtype MEKK2, primary screen, biochemical, multiplex bead flow cytometry, Alexa488-MEK5; Mitogen-activated protein kinase kinase kinase 2 (Homo sapiens), Q9Y2U5; Alexa488-MEK5 binding to MEKK2 WT; actives lie on both sides; binding response (% of control), % at 10 µM; 290,000 tested, 1.1% active; AID 1531, 2009; in the data active means binding response below about 67% or above about 130%
MEKK2 mut-MEK5 = MEK5 binding signal on mutant MEKK2 PB1, primary screen, biochemical, multiplex bead flow cytometry, Alexa488-MEK5. Alexa488-MEK5 binding to MEKK2 mutant. percent response, % at 10 µM. 290,000 tested, 0.35% active. AID 1530, 2009; in the data active means percent response above about 24%, passing the limit was not always enough
UBC13 inh = UBC13 polyubiquitin chain formation inhibitors, primary screen, biochemical, TR-FRET, uHTS. inhibition, % at 20 µM. 330,000 tested, 0.47% active; in the data active means inhibition above about 45%, passing the limit was not always enough
MEKK3 PB1 HTS = modulators of MEKK3-MEK5 PB1 binding, primary screen, biochemical, wildtype MEKK3, multiplex bead flow cytometry, Alexa488-MEK5; binding response (% of control), % at 10 µM; AID 1529, 2009; bead-based flow cytometry, Alexa488-MEK5 binding to MEKK3; actives lie on both sides; 0 = blocked by unlabeled MEK5, 100 = vehicle; 290,000 tested, 1.4% active; Mitogen-activated protein kinase kinase kinase 3 (Homo sapiens), Q99759;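 active means binding response more than 3 SD above or below the average of its plate-row segment, actives on both sides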;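 further: Alexa488 bead fluorescence after subtracting the streptavidin-only scavenger bead signal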
MEKK2wt confirm = modulators of MEK5 binding to wildtype MEKK2, confirmation, biochemical, single concentration, multiplex bead flow cytometry | shares compounds with MEKK3 PB1 HTS | Alexa488-MEK5 binding to MEKK2 WT; actives lie on both sides | binding response (% of control), % at 10 µM | 5,900 tested, 2.4% active | AID 1892, 2009; in the data active means binding response below about 16% or above about 210%; inactive means in between
MEKK2mut confirm = mutant MEKK2 PB1-MEK5 binding signal retest – biochemical, single concentration, multiplex bead flow cytometry, confirmation | percent response, % at 10 µM | shares compounds with MEKK3 PB1 HTS | 5,900 tested, 2% active | Alexa488-MEK5 binding to MEKK2 mutant | AID 1893, 2009; in the data active means percent response mostly above about 71%, no sharp cut-off; inactive means mostly below about 38%;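 further: higher means compound restores mutant binding toward wildtype level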
MEKK3 confirm = MEKK3 wild-type PB1 binding to MEK5, inhibitors, confirmation, biochemical, bead multiplex flow cytometry, single concentration, wildtype; shares compounds with MEKK3 PB1 HTS; 5,900 tested, 1.8% active; Alexa488-MEK5 binding to MEKK3; stronger effect = lower value; binding response (% of control), % at 10 µM; AID 1894, 2009;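 active means binding response below 72% of control, or above a set upper limit, though filed actives all read lower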;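 further: 100% = DMSO only wells and 0% = binding blocked by excess unlabeled MEK5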
The depositor's hits bear a star; [ ] = dose if it differs, or a comment. A selection: hits, their analogues and other compounds. The true share with any hit is near 2.5%.

How did O=C(c1cccc([N+](=O)[O-])c1)N1CCN(c2n[nH]c(=O)[nH]c2=O)CC1 do in these assays?
Rce1 inhib: inactive; MEKK2wt PB1 HTS: 95; MEKK2 mut-MEK5: 5; UBC13 inh: 5; MEKK3 PB1 HTS: 106

Results for COc1ccccc1NS(=O)(=O)c1cc([N+](=O)[O-])ccc1N/N=C/c1c(C)[nH]c2ccccc12 ?
Rce1 inhib: inactive; MEKK2 mut-MEK5: 67*; UBC13 inh: -162; MEKK3 PB1 HTS: 75; MEKK2wt confirm: 97; MEKK2mut confirm: -1; MEKK3 confirm: 91

Results for CC(NC(=O)/C=C/c1ccco1)c1nc2ccccc2n1Cc1c(Cl)cccc1Cl (stereo unspecified) ?
Rce1 inhib: inactive; MEKK2wt PB1 HTS: 104; MEKK2 mut-MEK5: 15; UBC13 inh: -8; MEKK3 PB1 HTS: 101

What do the screens show for `COc1cc(/C=C2/SC(=S)N(Cc3ccccc3)C2=O)ccc1OCC(=O)O`?
Rce1 inhib: inactive; MEKK2wt PB1 HTS: 81; MEKK2 mut-MEK5: -1; UBC13 inh: -33; MEKK3 PB1 HTS: 99

What do the screens show for `CC(C)CNC(=O)C1Nc2ccc(C(F)(F)F)cc2C2C=CCC12` (stereo unspecified)?
Rce1 inhib: inactive; MEKK2wt PB1 HTS: 103; MEKK2 mut-MEK5: 0; UBC13 inh: -6; MEKK3 PB1 HTS: 100

What do the screens show for `Cc1cc(NC(=O)CCN2CCN(C/C=C/c3ccccc3)CC2)ccc1Br`?
Rce1 inhib: inactive; MEKK2wt PB1 HTS: 149*; MEKK2 mut-MEK5: 18; UBC13 inh: 22; MEKK3 PB1 HTS: 112; MEKK2wt confirm: 152; MEKK2mut confirm: 20; MEKK3 confirm: 109

How did CC1(c2ccccc2)CC(C)(C)N2C(=O)/C(=C3\SC(=S)NC3=O)c3cccc1c32 (stereo unspecified) do in these assays?
Rce1 inhib: inactive; MEKK2wt PB1 HTS: 96; MEKK2 mut-MEK5: -1; MEKK3 PB1 HTS: 147*; MEKK2wt confirm: 95; MEKK2mut confirm: -3; MEKK3 confirm: 95

How did COc1ccc(Nc2nc3ccccc3nc2C)cc1 do in these assays?
Rce1 inhib: inactive; MEKK2wt PB1 HTS: 3.0*[inhibitor]; MEKK2 mut-MEK5: -16; UBC13 inh: 2; MEKK3 PB1 HTS: 2.0*[inhibitor]; MEKK2wt confirm: 96; MEKK2mut confirm: -3; MEKK3 confirm: 97

Results for Cc1c2cnn(CC(=O)NCCCN3CCCCC3)c(=O)c2c(C)n1Cc1ccccc1 ?
Rce1 inhib: inactive; MEKK2wt PB1 HTS: 137*; MEKK2 mut-MEK5: 22; UBC13 inh: 2; MEKK3 PB1 HTS: 101; MEKK2wt confirm: 128; MEKK2mut confirm: 20; MEKK3 confirm: 98

How did OCCCCCNc1ncnc2ccccc12 do in these assays?
Rce1 inhib: inactive; MEKK2wt PB1 HTS: 111; MEKK2 mut-MEK5: 12; UBC13 inh: 3; MEKK3 PB1 HTS: 128*; MEKK2wt confirm: 101; MEKK2mut confirm: 2; MEKK3 confirm: 98

What do the screens show for `CN(C)/C=N/c1nc2nccc(-c3ccc(Cl)cc3)n2n1`?
Rce1 inhib: inactive; MEKK2wt PB1 HTS: 91; MEKK2 mut-MEK5: -7; UBC13 inh: 4; MEKK3 PB1 HTS: 93

Results for CCN(CC)c1ccc(C=C(c2nnnn2-c2ccc(C)cc2)c2nnnn2-c2ccc(C)cc2)cc1 ?
MEKK2wt PB1 HTS: 102; MEKK2 mut-MEK5: 1; UBC13 inh: -36; MEKK3 PB1 HTS: 131*; MEKK2wt confirm: 95; MEKK2mut confirm: 2; MEKK3 confirm: 104

What do the screens show for `Cc1c2c(nc3c(C(=O)NC4CCCC4)cnn13)CCCC2`?
Rce1 inhib: inactive; MEKK2wt PB1 HTS: 97; MEKK2 mut-MEK5: 3; UBC13 inh: 5; MEKK3 PB1 HTS: 94
